{"source": "PubChem BioAssay AID720518", "about": "(National Center for Advancing Translational Sciences (NCATS), 2013)", "note": "Results filed as inconclusive are left out. Entries that show only a call come without a potency. The source made the active and inactive calls. The call rests on the fitted dose curve. Potency means the concentration at half of the fitted maximal effect."}
{"test": "qHTS for Inhibitors of Cell Surface uPA Generation: Wild-type Protective Antigen (WT-PrAg) Counterscreen for Cherry-picked Compounds", "details": "cells, WT protective antigen toxicity counterscreen; series mostly up to 115 µM"}
{"smiles": "O=C(O)c1ccccc1/C=N/NC(=S)NC1CCCCC1", "Potency": "inactive"}
{"smiles": "COc1ccc(-c2cccc(-c3cc(=O)oc4cc(OC)c(OC)c(OC)c34)c2)cc1", "Potency": "inactive"}
{"smiles": "O=C1N[C@@H](Cc2c[nH]c3ccccc23)C(=O)N[C@H]1Cc1ccccc1", "Potency": "inactive"}
{"smiles": "O=C(CNC(=O)N1CC(=O)Nc2ccccc21)Nc1cc(Cl)ccc1Cl", "Potency": "inactive"}
{"smiles": "OCC1CCCCN1CC(O)COC(c1ccc(F)cc1)c1ccc(F)cc1", "note": "(stereo not given)", "Potency": "inactive"}
{"smiles": "Cc1cccn2c(CNCC(C)Oc3cccnc3)c(C(=O)N3CCOCC3)nc12", "note": "(stereo not given)", "Potency": "inactive"}
{"smiles": "O=C(COc1ncnc2sccc12)Nc1cccc(S(=O)(=O)N2CCCC2)c1", "Potency": "inactive"}
{"smiles": "CC(C)(C)OC(=O)N(Cc1ccccc1)Cc1ccccc1OCc1cccc(NC(=O)C2CC2)c1", "Potency": "inactive"}
{"smiles": "O=C(OCC(=O)N1CCOCC1)c1c(Cl)ccc(Cl)c1Cl", "Potency": "inactive"}
{"smiles": "CCC(CC)Nc1ccc(C(CC(N)=O)NC(=O)Cc2ccc(Br)cc2)cc1[N+](=O)[O-]", "note": "(stereo not given)", "Potency": "inactive"}
{"smiles": "COc1ccccc1NC(=O)Cn1nnc(-c2ccccc2NC(=O)c2cc3ccccc3oc2=O)n1", "Potency": "inactive"}
{"smiles": "CCC(=O)Nc1nc(-c2cc([N+](=O)[O-])cs2)cs1", "Potency": "inactive"}
{"smiles": "COCCn1c(SCC(=O)Nc2ccc(F)cc2)nc2ccccc2c1=O", "Potency": "inactive"}
{"smiles": "Cc1cc(COc2ccccc2)oc1C(=O)O", "Potency": "inactive"}
{"smiles": "O=C(CCCOc1ccc(Cl)cc1Cl)NCc1ccncc1", "Potency": "inactive"}
{"smiles": "COC(=O)Cc1c(C)c2ccc(OCC(=O)N3CCCC(C)C3)c(C)c2oc1=O", "note": "(stereo not given)", "Potency": "inactive"}
{"smiles": "COc1ccccc1C(=O)NCCC(=O)NCC(c1ccc(F)cc1)N1CCOCC1", "note": "(stereo not given)", "Potency": "inactive"}
{"smiles": "CC1CCCC(NC(=O)CNC(=S)N(Cc2ccccc2)Cc2cccs2)C1C", "note": "(stereo not given)", "Potency": "inactive"}
{"smiles": "COc1ccc(CC(=O)NNS(=O)(=O)c2ccccc2[N+](=O)[O-])cc1OC", "Potency": "inactive"}
{"smiles": "O=C(C[C@@H]1C/C=C\\C[C@H](Cc2ccc(F)cc2)C(=O)OC[C@H]2CCCN2C1=O)N[C@H](CO)Cc1ccccc1", "Potency": "inactive"}
{"smiles": "O=C(O)CNS(=O)(=O)c1ccc2c(c1)Cc1cc(S(=O)(=O)NCC(=O)O)ccc1-2", "Potency": "inactive"}
{"smiles": "CC(=O)Nc1c2c(nn1-c1cccc(C)c1)CSC2", "Potency": "inactive"}
{"smiles": "CC(C)N1CCc2c(sc(NC(=O)Cc3ccccc3)c2C(N)=O)C1", "Potency": "inactive"}
{"smiles": "CCCCCOC(=O)Nc1nnc(CCCCC)s1", "Potency": "inactive"}
{"smiles": "O=C(O)C(Nc1nc(C(F)(F)F)nc2ccccc12)c1ccccc1", "note": "(stereo not given)", "Potency": "inactive"}
{"smiles": "Cn1nc(N2CCN(S(=O)(=O)c3ccccc3)CC2)c(=O)n(C)c1=O", "Potency": "inactive"}
{"smiles": "O=C(COc1cc2oc(=O)cc(-c3ccccc3)c2cc1Cl)NC(Cc1c[nH]c2ccc(O)cc12)C(=O)O", "note": "(stereo not given)", "Potency": "inactive"}
{"smiles": "CCOC(=O)N1CCc2c(sc3nc4n(c(=O)c23)N=C(C)CS4)C1", "Potency": "inactive"}
{"smiles": "Cc1ccc(S(=O)(=O)N2CCOCC2)cc1NC(=O)CSc1nc(N)cc(N)n1", "Potency": "inactive"}
{"smiles": "CC(C)C1Oc2ccccc2N(CC(=O)NC2CCCCC2)C1=O", "note": "(stereo not given)", "Potency": "36.9 µM (active)"}
{"smiles": "CCOC(=O)Cc1csc(NC(=O)Nc2cccc(OC)c2)n1", "Potency": "inactive"}
{"smiles": "Cc1cccc(N2C(=O)c3cccc(Oc4ccc(Cl)cc4)c3C2=O)c1", "Potency": "inactive"}
{"smiles": "Cc1ccc(C)c(N2N=C(C(=O)N(CC(C)C)c3c(N)n(Cc4ccccc4)c(=O)[nH]c3=O)CCC2=O)c1", "Potency": "inactive"}
{"smiles": "COc1cc2c(cc1OC)CN(C(=O)c1ccc(-c3ccccc3)cc1)CC2", "Potency": "inactive"}
{"smiles": "COc1ccccc1CNC(=O)CCCn1nc(C)c2c(C)n(-c3ccccc3)nc2c1=O", "Potency": "inactive"}
{"smiles": "O=C1CCCc2ccccc2N1Cc1ccc(F)cc1", "Potency": "inactive"}
{"smiles": "CC1(C)CC(CCC(=O)NC(=S)Nc2ccccc2Cl)C(=O)O1", "note": "(stereo not given)", "Potency": "inactive"}
{"smiles": "COc1ccc(NS(=O)(=O)c2cc3c(cc2C)NC(=O)CO3)c(OC)c1", "Potency": "inactive"}
{"smiles": "COc1cc(CNCCc2ccccc2)cc(Br)c1OCC(=O)Nc1ccccc1C", "Potency": "inactive"}
{"smiles": "CC1CC(=O)Nc2ccccc2N1C(=O)Cn1cnc2ccc(Br)cc2c1=O", "note": "(stereo not given)", "Potency": "inactive"}
